Where “and” joins values, the source holds several entries; their conditions need not be identical. Equal values may be shown once. Results filed as inconclusive are left out. Where a call stands in place of a potency, no number is given. More than one record can exist for a structure, and the calls need not agree. Calls of active or inactive are those of the source. Unless noted, calls follow the shape of the full dose curve.
Columns and labels:
[1] = Nuclear factor erythroid 2-related factor 2/antioxidant responsive element (Nrf2/ARE) small molecule agonists: qHTS cell viability counter screen in human keratinocytes (AID 1919968; active = well fitted curve in the direction sought with a large enough effect in the repeat runs; an effect the other way counts as inactive or inconclusive; also: nearly all actives have a fitted effect of over 55% in size; also: potency is read from the fitted curve at half-maximal effect)
Outline: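 HaCaT ARE reporter line, 1,500 cells/well; 5 h settle, 37 C/5% CO2; cpd in DMSO pinned; 23 h exposure; CellTiter-Fluor, 1 h; fluorescence.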

[2] = Nuclear factor erythroid 2-related factor 2/antioxidant responsive element (Nrf2/ARE) small molecule agonists: luciferase reporter gene qHTS assay in human keratinocytes (AID 1919969); also: nearly all actives have a fitted effect of over 35% in size; also: potency is read from the fitted curve at half-maximal effect
[3] = target: Gonadotropin-releasing hormone receptor (Homo sapiens) (UniProt P30968); assay: Human gonadotropin-releasing hormone receptor (GnRHR) small molecule agonists, calcium flux assay in GnRHR-HEK293 cells (AID 1920063); also: nearly all actives have a fitted effect of over 35% in size
Outline: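 GnRHR-HEK293, 1500 cells/well, 18 h 37 C/5% CO2; Ca dye 1 h 37 C; cpd pinned (DMSO), agonist mode; kinetic FL 480/540, 3 min, 1 s reads; 15 conc, n=3.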

[4] = target: KiSS-1 receptor (Homo sapiens) (UniProt Q969F8); assay: Human kisspeptin (KISS1R) small molecule agonists, calcium flux assay in KISS1R-HEK293 cells (AID 1920064; active = well fitted curve in the direction sought with a large enough effect in the repeat runs; an effect the other way counts as inactive or inconclusive)
Outline: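 Stable human KISS1R HEK293 line; 18 h plating, 37 C/5% CO2; calcium dye 1 h 37 C; compound pin transfer; kinetic fluorescence Ex/Em 480/540, 3 min.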

[5] = G protein-coupled receptor (GPCR) small molecule agonists, calcium flux assay: HEK293 wild type cell line counter screen (AID 1920065)
Outline: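 Kinetic fluorescence at Ex/Em 480/540, recorded every second over 3 min, served as the read-out after compound addition. Each compound was tested at 15 concentrations in triplicate on cells pre-loaded with calcium dye for 1 h.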

[6] = p53 small molecule agonists, cell-based qHTS assay with human liver microsomes (AID 1963577);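 also: p53 response element beta-lactamase reporter cells with liver microsomes plus NADPH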
Outline: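 HLM-supplemented p53RE-bla reporter assay: 16 h compound exposure at 37 C, microsomes and NADPH each 0.5 mg/mL final, read by fluorescence intensity.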

[7] = p53 small molecule agonists, cell-based qHTS assay with rat liver microsomes (AID 1963578)
Outline: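 Quantitative HTS of the Tox21 10K library: p53RE-bla cells, rat liver microsomes plus NADPH at 0.5 mg/mL final each, 16 h at 37 C, beta-lactamase fluorescence detection.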

[8] = p53 small molecule agonists, cell-based qHTS assay with human liver microsomes: qHTS cell viability counter screen (AID 1963579); also: nearly all actives have a fitted effect of over 45% in size; also: potency is read from the fitted curve at half-maximal effect
Outline: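 Viability of p53RE-bla cells is measured as CellTiter-Glo luminescence following a 16 h, 37 C incubation with compound, liver microsomes from human donors and NADPH.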

[9] = p53 small molecule agonists, cell-based qHTS assay with rat liver microsomes: qHTS cell viability counter screen (AID 1963580); also: nearly all actives have a fitted effect of over 45% in size; also: potency is read from the fitted curve at half-maximal effect
Outline: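 p53RE-bla HCT-116 cells (4,000/well) rested 5 h at 37 C, then given Tox21 compounds in DMSO with rat liver microsomes (0.5 mg/mL final) plus NADPH (0.5 mg/mL final) for 16 h at 37 C. Viability read by CellTiter-Glo luminescence after 30 min at room temperature.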

[10] = p53 small molecule agonists, cell-based qHTS assay (AID 1963582; active = well fitted activation curve with a large enough effect in the signal ratio in the repeat runs, not every such curve was filed as active; the % refers to the signal ratio)
Outline: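 Reporter line: p53RE-bla. Pre-incubation 5 h, 37 C, 5% CO2; compound (DMSO, pin tool) 16 h, 37 C; B/G FRET substrate 2 h RT; fluorescence intensity read.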

[11] = target: 5-hydroxytryptamine receptor 2A (Homo sapiens) (UniProt P28223); assay: 5-hydroxytryptamine receptor 2A (HTR2A) small molecule antagonists, cell-based qHTS assay (AID 1963586); also: nearly all actives have a fitted effect of over 45% in size; also: potency is read from the fitted curve at half-maximal effect
Outline: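 Antagonist-mode intracellular calcium assay: DOI (4 nM) added after 5 min compound pre-incubation at room temperature to dye-loaded HTR2A-CHO cells. Fluorescence followed for 3 min, sampled every second.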

[12] = target: 5-hydroxytryptamine receptor 2A (Homo sapiens) (UniProt P28223); assay: 5-hydroxytryptamine receptor 2A (HTR2A) small molecule agonists, cell-based qHTS assay (AID 1963587); also: nearly all actives have a fitted effect of over 30% in size; also: potency is read from the fitted curve at half-maximal effect
Outline: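 HTR2A-CHO cells, plated 18 h at 37 C/5% CO2, dye-loaded 1 h at 37 C; compounds in DMSO added by pin tool (agonist mode). Intracellular calcium flux read as kinetic fluorescence on FDSS over 2 min at 1 s intervals.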

[13] = target: Muscarinic acetylcholine receptor M1 (Homo sapiens) (UniProt P11229); assay: Cholinergic receptor muscarinic 1 (CHRM1) small molecule antagonists, cell-based qHTS assay (AID 1963588); also: nearly all actives have a fitted effect of over 40% in size
Outline: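 CHRM1-CHO calcium-flux assay, antagonist mode. Cells were seeded 18 h, dye-loaded 1 h at 37 C and given compound for 5 min at RT, then acetylcholine was added at 50nM. FDSS fluorescence was read 3 min; 15 concentrations, three runs.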

[14] = target: Muscarinic acetylcholine receptor M1 (Homo sapiens) (UniProt P11229); assay: Cholinergic receptor muscarinic 1 (CHRM1) small molecule agonists, cell-based qHTS assay (AID 1963589); also: nearly all actives have a fitted effect of over 35% in size
Outline: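 Human M1 in stable CHO line; 18 h plating, 1 h dye load 37 C; cpd added (agonist mode); Ca2+ fluorescence kinetic read, 1 s intervals; 15 conc, 3 runs.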

[15] = cAMP Responsive Elements (CRE) small molecule agonists, cell-based qHTS assay (AID 1963590)
Outline: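 HEK 293T CRE-bla, 2,000 cells/well, 18 h preincubation 37 C/5% CO2; cpds (DMSO) pinned, 3 h; LiveBLAzer B/G FRET substrate, 2 h RT.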

[16] = cAMP Responsive Elements (CRE) small molecule antagonists, cell-based qHTS assay (AID 1963591; active = well fitted inhibition curve with a large enough effect in the signal ratio in the repeat runs, not every such curve was filed as active; the % refers to the signal ratio)
Outline: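 Beta-lactamase reporter read by FRET substrate (LiveBLAzer B/G) after 2 h at room temperature. CRE-bla HEK293T cells had received compound plus 0.25 uM (final) NKH477 for 3 h at 37 °C.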

[17] = target: Beta-2 adrenergic receptor (Homo sapiens) (UniProt P07550); assay: Adrenergic beta2 receptor (ADRB2) small molecule antagonists, cell-based qHTS assay (AID 1963592); also: series mostly up to about 92 µM; nearly all actives have a fitted effect of over 50% in size
Outline: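 Cells (CHO, stable ADRB2 overexpression) incubated 18-20hr at 37C; compounds added from DMSO; agonist mix (1nM isoproterenol, 100uM IBMX, 25uM Ro-20-1724) added; 0.5hr RT; d2-cAMP and anti-cAMP-cryptate added; 1hr RT; 665/615 nm read.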

[18] = target: D(2) dopamine receptor (Homo sapiens) (UniProt P14416); assay: Dopamine D2 receptor (DRD2) small molecule agonists, cell-based qHTS assay (AID 1963594); also: nearly all actives have a fitted effect of over 35% in size; also: potency is read from the fitted curve at half-maximal effect
Outline: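 HEK293 cells stably expressing DRD2 were cultured 24 h at 37 C, then given Ro20-1724 (0.1 mM final) and compounds for 10 min at room temperature. NKH477 (200nM) was then added for 30 min. cAMP was read by HTRF.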

[19] = target: D(2) dopamine receptor (Homo sapiens) (UniProt P14416); assay: Dopamine D2 receptor (DRD2) small molecule antagonists, cell-based qHTS assay (AID 1963595; active = well fitted inhibition curve with a large enough effect in the signal ratio in the repeat runs, with a control signal flat; the % refers to the signal ratio)
Outline: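 HEK293 cells stably expressing DRD2 were preincubated with 0.1 mM Ro20-1724, then with compound for 10 min at room temperature. Cells were stimulated with 200 nM NKH477 plus 12 nM quinpirole for 30 min, and cAMP was read by HTRF.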

[20] = p53 small molecule agonists, cell-based qHTS assay: qHTS cell viability counter screen (AID 1963581); also: nearly all actives have a fitted effect of over 45% in size; also: potency is read from the fitted curve at half-maximal effect
Outline: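 HCT-116 p53RE-bla cells, 4,000/well, plated 5 h before compound pin transfer; 16 h at 37 C; bla substrate 2 h RT; then CellTiter-Glo, 30 min RT, luminescence.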

Muscarinic acetylcholine receptor M1 (Homo sapiens), sequence (P11229 whole entry, looked up): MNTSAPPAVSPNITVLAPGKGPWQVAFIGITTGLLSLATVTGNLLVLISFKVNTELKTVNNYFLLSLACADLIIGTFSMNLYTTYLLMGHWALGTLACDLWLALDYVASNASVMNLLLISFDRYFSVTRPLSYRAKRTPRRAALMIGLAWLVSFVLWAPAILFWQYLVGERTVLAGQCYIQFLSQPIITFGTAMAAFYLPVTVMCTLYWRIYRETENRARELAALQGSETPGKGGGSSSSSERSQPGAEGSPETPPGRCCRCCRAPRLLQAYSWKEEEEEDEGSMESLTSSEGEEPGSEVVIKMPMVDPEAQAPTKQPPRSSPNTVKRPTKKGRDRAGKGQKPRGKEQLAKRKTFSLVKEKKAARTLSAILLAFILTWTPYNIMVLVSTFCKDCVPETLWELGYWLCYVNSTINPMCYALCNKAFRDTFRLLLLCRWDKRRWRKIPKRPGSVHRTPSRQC
5-hydroxytryptamine receptor 2A (Homo sapiens), sequence (P28223 whole entry, looked up): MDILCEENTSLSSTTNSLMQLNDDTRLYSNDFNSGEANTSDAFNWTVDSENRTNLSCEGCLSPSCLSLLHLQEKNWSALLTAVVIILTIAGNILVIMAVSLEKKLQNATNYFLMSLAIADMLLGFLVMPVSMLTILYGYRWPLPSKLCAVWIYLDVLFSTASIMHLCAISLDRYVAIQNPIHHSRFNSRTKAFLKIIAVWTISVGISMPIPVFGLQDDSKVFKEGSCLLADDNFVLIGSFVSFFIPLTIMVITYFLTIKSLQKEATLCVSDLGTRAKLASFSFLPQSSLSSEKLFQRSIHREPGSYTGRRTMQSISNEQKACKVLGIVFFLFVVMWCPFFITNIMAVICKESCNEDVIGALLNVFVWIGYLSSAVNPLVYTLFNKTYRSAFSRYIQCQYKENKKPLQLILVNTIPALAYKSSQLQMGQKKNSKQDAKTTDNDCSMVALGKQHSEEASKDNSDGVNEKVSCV
KiSS-1 receptor (Homo sapiens), sequence (Q969F8 whole entry, looked up): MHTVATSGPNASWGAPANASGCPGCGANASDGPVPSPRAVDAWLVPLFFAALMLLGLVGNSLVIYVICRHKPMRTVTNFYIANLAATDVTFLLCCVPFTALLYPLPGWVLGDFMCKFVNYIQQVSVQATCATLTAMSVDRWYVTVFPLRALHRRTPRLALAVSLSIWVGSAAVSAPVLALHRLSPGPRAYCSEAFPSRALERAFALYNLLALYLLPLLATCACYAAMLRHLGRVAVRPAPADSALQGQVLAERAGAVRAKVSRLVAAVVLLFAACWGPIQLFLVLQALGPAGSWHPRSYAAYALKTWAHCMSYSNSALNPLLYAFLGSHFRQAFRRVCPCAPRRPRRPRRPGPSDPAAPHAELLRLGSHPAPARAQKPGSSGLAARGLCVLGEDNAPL
Gonadotropin-releasing hormone receptor (Homo sapiens), sequence (P30968 whole entry, looked up): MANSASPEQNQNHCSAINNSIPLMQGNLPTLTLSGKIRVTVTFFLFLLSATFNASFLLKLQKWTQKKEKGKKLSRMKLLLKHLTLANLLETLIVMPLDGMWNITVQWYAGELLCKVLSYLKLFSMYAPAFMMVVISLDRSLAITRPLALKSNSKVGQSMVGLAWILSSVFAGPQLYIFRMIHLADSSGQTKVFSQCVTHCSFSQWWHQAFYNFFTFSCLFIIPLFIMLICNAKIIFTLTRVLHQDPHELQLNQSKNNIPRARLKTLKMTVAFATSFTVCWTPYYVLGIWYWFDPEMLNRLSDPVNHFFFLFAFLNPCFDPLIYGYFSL
Beta-2 adrenergic receptor (Homo sapiens), sequence (P07550 whole entry, looked up): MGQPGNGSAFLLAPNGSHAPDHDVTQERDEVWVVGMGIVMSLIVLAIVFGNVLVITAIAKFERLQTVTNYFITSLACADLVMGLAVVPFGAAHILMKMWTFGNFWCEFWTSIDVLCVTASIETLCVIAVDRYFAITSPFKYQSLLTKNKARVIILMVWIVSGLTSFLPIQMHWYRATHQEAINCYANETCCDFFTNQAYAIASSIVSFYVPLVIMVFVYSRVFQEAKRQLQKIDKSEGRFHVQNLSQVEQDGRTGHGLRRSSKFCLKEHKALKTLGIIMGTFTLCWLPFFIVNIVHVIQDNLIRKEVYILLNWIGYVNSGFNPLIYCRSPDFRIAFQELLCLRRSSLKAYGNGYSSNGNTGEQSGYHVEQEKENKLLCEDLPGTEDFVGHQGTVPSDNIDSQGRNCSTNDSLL
D(2) dopamine receptor (Homo sapiens), sequence (P14416 whole entry, looked up): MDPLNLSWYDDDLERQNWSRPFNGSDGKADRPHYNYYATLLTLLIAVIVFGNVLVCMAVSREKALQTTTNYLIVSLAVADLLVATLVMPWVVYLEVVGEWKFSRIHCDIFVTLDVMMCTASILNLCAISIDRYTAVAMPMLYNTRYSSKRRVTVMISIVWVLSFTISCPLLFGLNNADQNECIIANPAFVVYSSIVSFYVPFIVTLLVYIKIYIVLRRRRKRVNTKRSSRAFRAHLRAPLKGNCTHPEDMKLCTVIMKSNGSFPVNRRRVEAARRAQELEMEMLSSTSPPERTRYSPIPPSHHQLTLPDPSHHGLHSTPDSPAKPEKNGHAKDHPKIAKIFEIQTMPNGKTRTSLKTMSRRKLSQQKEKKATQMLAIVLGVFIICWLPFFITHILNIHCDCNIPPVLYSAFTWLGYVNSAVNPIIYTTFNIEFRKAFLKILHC

Row | Compound | Potency [1] | Potency [2] | Potency [3] | Potency [4] | Potency [5] | Potency [6] | Potency [7] | Potency [8] | Potency [9] | Potency [10] | Potency [11] | Potency [12] | Potency [13] | Potency [14] | Potency [15] | Potency [16] | Potency [17] | Potency [18] | Potency [19] | Potency [20]
1 | CCCCCCCCCBr | inactive | inactive | inactive | inactive | inactive | inactive | inactive | inactive | inactive | inactive | inactive | inactive | inactive | inactive | inactive | inactive | inactive | inactive | inactive | 
2 | CCC(Br)(CC)C(=O)NC(N)=O | inactive | inactive | inactive | inactive | inactive | inactive | inactive | inactive | inactive | inactive | inactive | inactive | inactive | inactive | inactive | inactive | inactive | inactive | inactive | 
3 | ClC(Cl)(Cl)c1ccccc1 | inactive | inactive | inactive | inactive | inactive | inactive | inactive | inactive | inactive | inactive | inactive | inactive | inactive | inactive |  | inactive | inactive | inactive | inactive | 
4 | C=COCCCl | inactive | inactive | inactive | inactive | inactive | inactive | inactive | inactive | inactive | inactive | inactive | inactive | inactive | inactive | inactive | inactive | inactive | inactive | inactive | 
5 | COC[C@H](C)N(C(=O)CCl)c1c(C)csc1C | inactive | inactive | inactive | inactive | inactive | inactive | inactive | inactive | inactive |  | inactive |  | inactive | inactive | inactive | inactive | inactive | inactive | inactive | inactive
6 | CC(C)(O)C(=O)Nc1ccc([N+](=O)[O-])c(C(F)(F)F)c1 | inactive | inactive | inactive | inactive | inactive | inactive | inactive | inactive | inactive |  | inactive | inactive |  | inactive |  | inactive | inactive | inactive |  | inactive
7 | CCCCCCCCn1sccc1=O | 1.22 µM (active) and 1.43 µM (active) | 612 nM (active) and 641 nM (active) | inactive | inactive | inactive | inactive | inactive | 40.9 µM (active) and inactive | 4.09 µM (active) and 1.35 µM (active) |  | inactive and 1.11 µM (active) | inactive and 25.7 µM (active) | inactive | inactive |  |  | inactive | 42.8 µM (active) | inactive | 40.9 µM (active) and 38.1 µM (active)

Reference: PubChem BioAssay (Tox21)
